Each structure is given as a SMILES string. About 83,000 compounds went through this panel and 20% of them were active in at least one assay; those are over-represented in the sample as a whole.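 The endpoint reported here, percent growth, reads 100 for growth as untreated, 0 for no net growth and -100 for all cells dead.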 A number with no mark means an inactive call. Calls of active or inactive are those of the source. The calls were made as follows: active = growth percent below 10; inactive = the rest.

This assay deals with MDA-MB-468 breast. The experiment in a line: NCI-60 one-dose screen, 48 h (100 = growth as untreated, 0 = no growth, -100 = all killed). Conditions: 10 µM unless noted.

Consider `O=S(=O)(Cc1cccc2c(CS(=O)(=O)c3ccc(Cl)cc3)cccc12)c1ccc(Cl)cc1`, for which the growth was 97%.
For the compound `C#C[C@]1(O)CC[C@H]2[C@@H]3CC=C4c5sc(C6CCOCC6)nc5CC[C@]4(C)[C@H]3CC[C@@]21C`, the growth was 68.5%.
Consider `CCCCN=C(N)c1ccc(OCCSCCOc2ccc(C(N)=NCCCC)cc2)cc1`, for which the growth was 38.9%.
For the compound `O=C(Nc1cccc(C(F)(F)F)c1)Oc1ccc(Cl)c2cccnc12`, the growth was -27.2% (active).
`CCCCCCCCCCCCCCCCNC(=O)OC(C)C`: the growth is 36.1%.
For the compound `CCN1C(=O)N(CC)C2SC(N/N=C/c3cccs3)=NC21` (stereo not given), the growth is 32.4%.
Take `COc1cc(CCC[P+](c2ccccc2)(c2ccccc2)c2ccccc2)c(OC)c(OC)c1OC`: the growth is 30.3%.
Take `CCc1ccc(Nc2cc(C)c3ccc(O)cc3n2)cc1`: the growth was -11.2% (active).
As to `N#C/C(=C1C=C/C(=N\O)C(Cl)=C\1)c1ccccc1`, the growth is 41.2%.
To `CC1(C)NCCC[C@]2(C)[C@H]3CC(=O)[C@H]4[C@@H]5C[C@](C)(CO)CC[C@]5(C)CC[C@@]4(C)[C@]3(C)CC[C@@H]12` belongs 86.9%; to `O=C1NC(=O)c2c1c1c3ccccc3[nH]c1c1oc3ccc(F)cc3c21`, 8.7% (active); to `COC(=O)[C@]12CC[C@@H](C)[C@H](C)[C@@H]1C1=CC[C@@H]3[C@@]4(C)C(C=O)=C[C@@](C)(COC(=O)c5ccco5)[C@@H]4[C@H](O)C[C@@]3(C)[C@]1(C)CC2`, -12.1% (active).
With `COc1ccc(N/N=C/c2c(-c3ccc(S(C)(=O)=O)cc3)nc3ccccn23)cc1`, the growth was 58.2%.
On to `N#Cc1cccc(C2C3=C(COC3=O)N(CCO)c3cc4c(cc32)CCC4)c1` (stereo not given), for which the growth was 3.97% (active).
Take `COc1ccc(C(=O)c2cc(OC)c(OC)c(OC)c2)cc1/C=C/C(=O)c1ccc(OC)c(OC)c1`: the growth was 8.42% (active).
`CCN1C(=O)N(CC)C2SC(N/N=C/C=C/c3ccccc3OC)=NC21` (stereo not given): the growth was 36.8%.
`CC(=O)Nc1cscc1NC(C)=O`: the growth was 95.1%.
`CC1(C)NC2=C(C(Nc3cccnc3)N1)C(c1ccc([N+](=O)[O-])cc1)C(C(=O)c1ccc(N=[N+]=[N-])cc1)O2` (stereo not given): the growth is 115%.
On to `CN(C)CCOc1nc2ccccc2c2c1-c1ccc(Cl)cc1C2=O`, for which the growth was -51.1% (active).
For the compound `CCCCCN1C(=O)CCC1=O`, the growth is 108%.
To `CCCCCCCCCCCCc1ccc([N+](CC)(CC)CC)cc1` belongs -5.49% (active).
On to `COc1cc(C2CC(=O)Nc3c2c(C)nn3-c2nc3ccccc3[nH]2)c(OC)c2c1OCO2` (stereo not given), for which the growth is 36.7%.
For `CCCn1cc(/C=N\N=C2\C(=O)Nc3ccc(C)cc32)c2ccccc21` the value was 25.2%; for `O=C1Nc2ccccc2/C1=C/C(=N/c1nnc(-c2ccccc2)s1)c1ccccc1`, 56%; for `CCc1ccc(C2=C/C(=C/c3ccc(Cl)cc3)C(=O)N2CCc2ccc(S(N)(=O)=O)cc2)cc1`, 13.5%.
To `CN(C)CCCN(Cc1ccccc1O)C(=S)Nc1ccc(Cl)cc1` belongs 89.6%; to `CSC1=Nc2c(c(C)c(-c3ccccc3)n2CCCCl)C2=NC(=O)CN12`, 47.3%; to `CSc1nc2c(c(=O)n1C)C1(C(=O)N(Cc3ccccc3)c3ccccc31)c1c(nc(SC)n(C)c1=O)N2`, 86%.
To `O=C(Nc1nc2ccc(S(=O)(=O)Nc3ccc(C4(C(F)(F)F)CC4)cc3)cc2[nH]1)c1cnccn1` belongs -12% (active); to `Nc1nc(Cl)c2ncn(Cc3cc4c(cc3I)OCO4)c2n1`, 7.98% (active).
In the case of `C1CNC(C2=NCCN2)=N1`, the growth is -26.9% (active).
Regarding `CNCc1cccc2c1OCCOCCOCCNS(=O)(=O)c1ccc(cc1)-c1cnc(N)c(n1)C(=O)N2`, the growth is 35.6%.
For the compound `Cc1cc(C(=O)CCCC(=O)c2cc(C)c(O)c(C)c2)cc(C)c1O`, the growth was -3.17% (active).
Consider `Fc1ccc(-c2cc3nc(C(Cl)Cl)nc(-c4ccccc4)n3n2)cc1`, for which the growth was -59.1% (active).
Take `COc1ccc(/C=N/NC(N)=S)cc1`: the growth was 82.6%.

These data come from PubChem BioAssay (NCI).
